Results taken from PubChem BioAssay AID1159580 (chemical genetic matrix, 2015).
“And” between values parts separate entries of the source, which are not always exact repeats. Equal values may be shown once. Out of some 5,500 compounds screened, about 2,000 (36%) were called active. About 18% were inconclusive and are not listed. No stated cut-off is given here; in the data, active means normalized growth mostly below about 0.91 (no sharp cut-off); inconclusive means no clear call, values can overlap the other calls; inactive means mostly above about 0.92. The list shows a part of the results.

Assay: chemical genetic growth profiling, strain panel (AID 1159580);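 further: tested at 20 µM; growth read once vehicle control cultures reached saturation at 30 °C; 1 = growth at the plate median or of vehicle wells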
Conditions: S. cerevisiae deletion strains, growth OD

Measured: normalized growth

C[C@H]1C(=O)O[C@@H]2CCN3CC=C(COC(=O)[C@](C)(O)[C@]1(C)O)[C@H]23
inactive: locus YAL021C, strain ccr4, stronger effect = lower value 1 | locus YAL026C, strain drs2, stronger effect = lower value 0.991 | locus YAL030W, strain snc1, stronger effect = lower value 0.989 | locus YBL061C, strain skt5, stronger effect = lower value 0.995 | locus YBR009C, strain hhf1, stronger effect = lower value 0.993 | locus YBR021W, strain FUR4, stronger effect = lower value 0.978 | locus YBR023C, strain chs3, stronger effect = lower value 0.995 | locus YBR171W, strain sec66, stronger effect = lower value 0.987 | locus YBR229C, strain ROT2, stronger effect = lower value 0.989 | locus YBR231C, strain swc5, stronger effect = lower value 0.984 | locus YBR279W, strain paf1, stronger effect = lower value 0.99 | locus YCL011C, strain gbp2, stronger effect = lower value 0.997 | locus YCL016C, strain dcc1, stronger effect = lower value 0.999 | locus YCL029C, strain bik1, stronger effect = lower value 0.99 | locus YCL069W, strain vba3, stronger effect = lower value 0.995 | locus YCR088W, strain abp1, stronger effect = lower value 0.992 | locus YDL005C, strain med2, stronger effect = lower value 0.992 | locus YDL035C, strain GPR1, stronger effect = lower value 0.999 | locus YDL040C, strain nat1, stronger effect = lower value 0.991 | locus YDL074C, strain BRE1, stronger effect = lower value 1.02 | locus YDL101C, strain DUN1, stronger effect = lower value 0.99 | locus YDL134C, strain PPH21, stronger effect = lower value 0.968 | locus YDL185W, strain tfp1, stronger effect = lower value 0.984 | locus YDL192W, strain arf1, stronger effect = lower value 0.981 | locus YDR001C, strain nth1, stronger effect = lower value 0.99 | locus YDR069C, strain doa4, stronger effect = lower value 0.99 | locus YDR101C, strain arx1, stronger effect = lower value 0.994 | locus YDR137W, strain rgp1, stronger effect = lower value 0.972 | locus YDR159W, strain sac3, stronger effect = lower value 0.984 | locus YDR162C, strain NBP2, stronger effect = lower value 0.996 | locus YDR195W, strain ref2 0.945 | locus YDR297W, strain sur2, stronger effect = lower value 0.998 | locus YDR318W, strain mcm21, stronger effect = lower value 0.996 | locus YDR334W, strain swr1, stronger effect = lower value 0.995 | locus YDR335W, strain msn5, stronger effect = lower value 0.989 | locus YDR388W, stronger effect = lower value 0.997 | locus YDR392W, strain spt3, stronger effect = lower value 0.995 | locus YDR502C, strain sam2, stronger effect = lower value 0.99 | locus YEL003W, strain gim4, stronger effect = lower value 0.991 | locus YEL037C, strain rad23, stronger effect = lower value 0.996 | locus YEL061C, strain CIN8 (second series), stronger effect = lower value 0.99 | locus YEL061C, strain CIN8, stronger effect = lower value 0.995 | locus YER015W, strain faa2, stronger effect = lower value 0.998 | locus YER016W, strain bim1, stronger effect = lower value 0.989 | locus YER110C, stronger effect = lower value 0.986 | locus YER111C, strain swi4, stronger effect = lower value 0.969 | locus YER155C, strain BEM2 (second series), stronger effect = lower value 0.937 | locus YER155C, strain BEM2, stronger effect = lower value 0.988 | locus YER167W, strain BCK2, stronger effect = lower value 0.982 | locus YFR010W, strain ubp6, stronger effect = lower value 0.99 | locus YGL078C, strain dbp3, stronger effect = lower value 0.988 | locus YGL086W, strain mad1, stronger effect = lower value 1.01 | locus YGL167C, strain pmr1, stronger effect = lower value 0.994 | locus YGL173C, strain kem1, stronger effect = lower value 0.994 | locus YGL227W, strain vid30, stronger effect = lower value 0.982 | locus YGL240W, strain doc1, stronger effect = lower value 0.987 | locus YGL248W, strain PDE1, stronger effect = lower value 0.997 | locus YGL253W, strain hxk2, stronger effect = lower value 0.994 | locus YGR135W, strain pre9, stronger effect = lower value 0.987 | locus YGR229C, strain SMI1, stronger effect = lower value 1 | locus YGR252W, strain gcn5, stronger effect = lower value 0.98 | locus YHR013C, strain ard1, stronger effect = lower value 1 | locus YHR027C, strain rpn1, stronger effect = lower value 0.991 | locus YHR030C, strain SLT2, stronger effect = lower value 0.986 and 0.998 | locus YHR079C, strain IRE1 (second series), stronger effect = lower value 0.994 | locus YHR079C, strain IRE1, stronger effect = lower value 0.985 | locus YHR094C, strain hxt1, stronger effect = lower value 0.991 | locus YHR129C, strain ARP1, stronger effect = lower value 0.989 | locus YHR142W, strain chs7, stronger effect = lower value 1 | locus YHR200W, strain rpn10, stronger effect = lower value 0.991 | locus YIL066C, strain RNR3, stronger effect = lower value 0.992 | locus YIL073C, strain SPO22, stronger effect = lower value 0.969 | locus YIL125W, strain kgd1, stronger effect = lower value 0.995 | locus YIR030C, strain dcg1, stronger effect = lower value 0.99 | locus YJL092W, strain hpr5, stronger effect = lower value 0.97 | locus YJL095W, strain BCK1 (second series), stronger effect = lower value 0.984 | locus YJL095W, strain BCK1, stronger effect = lower value 1.02 and 1 | locus YJL115W, strain asf1, stronger effect = lower value 0.969 | locus YJL129C, strain trk1, stronger effect = lower value 0.968 | locus YJL134W, strain LCB3, stronger effect = lower value 0.994 | locus YJL154C, strain vps35, stronger effect = lower value 0.991 | locus YJL164C, strain tpk1, stronger effect = lower value 1.01 | locus YJL166W, strain qcr8, stronger effect = lower value 0.987 | locus YJL168C, strain set2, stronger effect = lower value 0.997 | locus YJL187C, strain SWE1 (second series), stronger effect = lower value 0.995 | locus YJL187C, strain SWE1, stronger effect = lower value 0.996 | locus YJR043C, strain POL32, stronger effect = lower value 1.01 | locus YJR066W, strain TOR1, stronger effect = lower value 0.944 | locus YKL009W, strain mrt4, stronger effect = lower value 0.983
